Columns and labels:
Assay in all cases: log2 ratio of Biotin-Ahx-Ub-VS probe labelling (fragment/DMSO); higher = less target engagement (more negative = stronger competition), active = hit call of the paper (q ≤ 0.05, log2 ratio ≤ -1)
Conditions in all cases: compound concentration: 200 uM; treatment time: 3 h
[1] = biological target: USP34 (UniProt Q70CQ2)
How it was run: (§1)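 Values give the average log2 ratio of fragment to vehicle, assessed by unpaired t-test on global-median-normalised Spectronaut label-free quantities. Proteins needed ≥2 unique peptides. HEK293T lysate (495 µg per sample) was treated in triplicate with fragment at 200 µM or vehicle for 3 h and then with Biotin-Ahx-Ub-VS at 0.5 µM final for 1 h. Labelled DUBs were NeutrAvidin-enriched, digested and run by diaPASEF LC-MS/MS.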

[2] = biological target: T1, USP36 (UniProt Q9P275)
T1 sequence (whole entry): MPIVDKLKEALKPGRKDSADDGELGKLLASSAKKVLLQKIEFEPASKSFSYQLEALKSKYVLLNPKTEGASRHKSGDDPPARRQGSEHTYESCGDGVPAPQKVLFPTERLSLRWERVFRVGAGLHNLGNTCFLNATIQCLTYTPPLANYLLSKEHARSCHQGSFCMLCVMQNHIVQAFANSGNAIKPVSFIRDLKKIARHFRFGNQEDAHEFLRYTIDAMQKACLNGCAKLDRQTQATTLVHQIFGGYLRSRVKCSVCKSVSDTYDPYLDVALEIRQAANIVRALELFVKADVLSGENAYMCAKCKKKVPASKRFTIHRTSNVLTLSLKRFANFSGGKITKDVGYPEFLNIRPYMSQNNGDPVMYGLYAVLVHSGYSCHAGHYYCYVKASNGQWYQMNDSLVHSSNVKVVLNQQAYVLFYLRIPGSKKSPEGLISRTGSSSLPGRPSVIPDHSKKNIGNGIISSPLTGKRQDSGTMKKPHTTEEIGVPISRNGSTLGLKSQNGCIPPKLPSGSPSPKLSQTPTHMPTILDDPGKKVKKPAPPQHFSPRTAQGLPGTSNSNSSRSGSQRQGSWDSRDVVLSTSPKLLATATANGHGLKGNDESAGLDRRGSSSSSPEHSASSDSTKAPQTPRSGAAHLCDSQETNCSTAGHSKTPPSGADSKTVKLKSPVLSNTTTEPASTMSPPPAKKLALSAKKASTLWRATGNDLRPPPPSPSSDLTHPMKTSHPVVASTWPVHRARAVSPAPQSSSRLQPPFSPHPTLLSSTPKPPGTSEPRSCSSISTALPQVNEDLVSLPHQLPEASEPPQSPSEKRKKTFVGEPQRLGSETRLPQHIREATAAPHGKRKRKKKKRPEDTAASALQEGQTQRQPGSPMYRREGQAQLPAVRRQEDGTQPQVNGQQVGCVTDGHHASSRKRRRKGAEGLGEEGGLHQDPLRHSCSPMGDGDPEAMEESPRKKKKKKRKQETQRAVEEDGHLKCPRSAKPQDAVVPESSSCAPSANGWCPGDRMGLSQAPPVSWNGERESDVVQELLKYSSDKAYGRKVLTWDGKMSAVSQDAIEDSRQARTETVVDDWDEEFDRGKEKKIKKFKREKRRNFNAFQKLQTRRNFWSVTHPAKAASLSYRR
How it was run: as §1

[3] = biological target: T2, USP38 (UniProt Q8NB14)
T2 sequence (whole entry): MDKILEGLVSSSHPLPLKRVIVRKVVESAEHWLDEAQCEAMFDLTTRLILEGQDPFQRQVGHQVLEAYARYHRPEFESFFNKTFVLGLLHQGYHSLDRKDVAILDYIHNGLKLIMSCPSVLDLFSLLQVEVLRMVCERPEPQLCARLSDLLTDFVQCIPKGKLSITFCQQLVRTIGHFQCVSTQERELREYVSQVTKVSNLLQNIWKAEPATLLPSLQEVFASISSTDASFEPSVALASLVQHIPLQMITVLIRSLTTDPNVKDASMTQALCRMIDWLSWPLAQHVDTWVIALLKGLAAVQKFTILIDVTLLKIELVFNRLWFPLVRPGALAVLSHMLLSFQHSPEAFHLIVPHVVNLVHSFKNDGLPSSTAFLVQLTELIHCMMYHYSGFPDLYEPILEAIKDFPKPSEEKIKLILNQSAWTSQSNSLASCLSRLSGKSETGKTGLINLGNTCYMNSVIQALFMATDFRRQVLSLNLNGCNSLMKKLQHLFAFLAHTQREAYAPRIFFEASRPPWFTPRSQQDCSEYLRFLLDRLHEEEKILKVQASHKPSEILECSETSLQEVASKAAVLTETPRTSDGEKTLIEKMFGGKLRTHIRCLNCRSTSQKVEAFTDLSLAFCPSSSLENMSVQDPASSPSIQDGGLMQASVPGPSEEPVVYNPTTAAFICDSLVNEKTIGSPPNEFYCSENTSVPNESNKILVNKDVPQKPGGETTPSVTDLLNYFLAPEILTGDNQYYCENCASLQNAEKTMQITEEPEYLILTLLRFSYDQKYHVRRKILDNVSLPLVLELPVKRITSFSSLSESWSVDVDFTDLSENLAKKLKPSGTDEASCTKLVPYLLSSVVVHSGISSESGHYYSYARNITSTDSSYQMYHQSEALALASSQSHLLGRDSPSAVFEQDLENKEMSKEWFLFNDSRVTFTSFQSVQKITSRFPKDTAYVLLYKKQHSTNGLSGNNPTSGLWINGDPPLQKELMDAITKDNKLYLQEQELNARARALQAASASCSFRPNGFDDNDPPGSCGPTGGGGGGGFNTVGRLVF
How it was run: as §1

[4] = biological target: T3, USP39 (UniProt Q53GS9)
T3 sequence (whole entry): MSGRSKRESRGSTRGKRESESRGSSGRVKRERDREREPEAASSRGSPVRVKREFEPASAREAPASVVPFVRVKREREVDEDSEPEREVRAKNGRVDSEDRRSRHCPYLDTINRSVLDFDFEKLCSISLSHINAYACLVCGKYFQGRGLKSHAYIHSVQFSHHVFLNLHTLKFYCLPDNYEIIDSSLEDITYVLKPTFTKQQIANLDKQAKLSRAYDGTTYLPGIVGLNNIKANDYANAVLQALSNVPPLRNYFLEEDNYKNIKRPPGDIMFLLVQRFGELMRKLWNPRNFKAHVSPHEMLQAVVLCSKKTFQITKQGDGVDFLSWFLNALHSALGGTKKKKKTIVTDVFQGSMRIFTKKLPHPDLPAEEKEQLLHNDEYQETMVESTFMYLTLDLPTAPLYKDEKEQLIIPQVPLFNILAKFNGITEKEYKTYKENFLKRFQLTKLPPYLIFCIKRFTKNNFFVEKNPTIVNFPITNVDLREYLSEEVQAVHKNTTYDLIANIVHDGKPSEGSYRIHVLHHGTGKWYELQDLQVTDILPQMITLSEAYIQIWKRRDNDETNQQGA
How it was run: as §1

[5] = biological target: T4, USP4 (UniProt Q13107)
T4 sequence (whole entry): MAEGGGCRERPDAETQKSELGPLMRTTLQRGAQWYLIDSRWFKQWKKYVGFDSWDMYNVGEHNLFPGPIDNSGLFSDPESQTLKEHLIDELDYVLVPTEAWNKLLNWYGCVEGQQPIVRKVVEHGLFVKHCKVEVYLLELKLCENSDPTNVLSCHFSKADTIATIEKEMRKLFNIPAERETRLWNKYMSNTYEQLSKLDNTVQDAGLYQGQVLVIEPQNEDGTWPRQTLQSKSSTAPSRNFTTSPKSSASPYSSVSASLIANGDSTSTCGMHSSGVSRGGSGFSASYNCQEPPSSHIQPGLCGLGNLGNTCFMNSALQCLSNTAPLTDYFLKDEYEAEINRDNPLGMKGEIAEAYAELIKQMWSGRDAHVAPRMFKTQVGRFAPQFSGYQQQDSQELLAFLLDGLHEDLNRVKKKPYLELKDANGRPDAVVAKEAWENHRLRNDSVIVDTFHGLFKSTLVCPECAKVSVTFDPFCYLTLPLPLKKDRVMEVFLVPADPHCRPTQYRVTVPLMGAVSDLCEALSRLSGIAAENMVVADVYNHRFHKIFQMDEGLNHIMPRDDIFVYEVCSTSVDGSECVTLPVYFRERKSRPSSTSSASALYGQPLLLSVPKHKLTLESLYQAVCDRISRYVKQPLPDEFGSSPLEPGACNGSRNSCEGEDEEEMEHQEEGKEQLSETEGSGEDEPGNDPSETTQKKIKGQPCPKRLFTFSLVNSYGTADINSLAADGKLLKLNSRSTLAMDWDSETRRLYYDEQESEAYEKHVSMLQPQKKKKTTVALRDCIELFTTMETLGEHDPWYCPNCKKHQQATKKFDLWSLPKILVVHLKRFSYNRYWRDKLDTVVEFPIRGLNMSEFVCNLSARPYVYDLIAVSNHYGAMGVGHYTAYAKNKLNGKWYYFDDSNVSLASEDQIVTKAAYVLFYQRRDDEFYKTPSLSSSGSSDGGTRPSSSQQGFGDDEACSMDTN
How it was run: as §1

Measured: log2 ratio of Biotin-Ahx-Ub-VS probe labelling

USP34, sequence (Q70CQ2 whole entry, the tested form may be a part): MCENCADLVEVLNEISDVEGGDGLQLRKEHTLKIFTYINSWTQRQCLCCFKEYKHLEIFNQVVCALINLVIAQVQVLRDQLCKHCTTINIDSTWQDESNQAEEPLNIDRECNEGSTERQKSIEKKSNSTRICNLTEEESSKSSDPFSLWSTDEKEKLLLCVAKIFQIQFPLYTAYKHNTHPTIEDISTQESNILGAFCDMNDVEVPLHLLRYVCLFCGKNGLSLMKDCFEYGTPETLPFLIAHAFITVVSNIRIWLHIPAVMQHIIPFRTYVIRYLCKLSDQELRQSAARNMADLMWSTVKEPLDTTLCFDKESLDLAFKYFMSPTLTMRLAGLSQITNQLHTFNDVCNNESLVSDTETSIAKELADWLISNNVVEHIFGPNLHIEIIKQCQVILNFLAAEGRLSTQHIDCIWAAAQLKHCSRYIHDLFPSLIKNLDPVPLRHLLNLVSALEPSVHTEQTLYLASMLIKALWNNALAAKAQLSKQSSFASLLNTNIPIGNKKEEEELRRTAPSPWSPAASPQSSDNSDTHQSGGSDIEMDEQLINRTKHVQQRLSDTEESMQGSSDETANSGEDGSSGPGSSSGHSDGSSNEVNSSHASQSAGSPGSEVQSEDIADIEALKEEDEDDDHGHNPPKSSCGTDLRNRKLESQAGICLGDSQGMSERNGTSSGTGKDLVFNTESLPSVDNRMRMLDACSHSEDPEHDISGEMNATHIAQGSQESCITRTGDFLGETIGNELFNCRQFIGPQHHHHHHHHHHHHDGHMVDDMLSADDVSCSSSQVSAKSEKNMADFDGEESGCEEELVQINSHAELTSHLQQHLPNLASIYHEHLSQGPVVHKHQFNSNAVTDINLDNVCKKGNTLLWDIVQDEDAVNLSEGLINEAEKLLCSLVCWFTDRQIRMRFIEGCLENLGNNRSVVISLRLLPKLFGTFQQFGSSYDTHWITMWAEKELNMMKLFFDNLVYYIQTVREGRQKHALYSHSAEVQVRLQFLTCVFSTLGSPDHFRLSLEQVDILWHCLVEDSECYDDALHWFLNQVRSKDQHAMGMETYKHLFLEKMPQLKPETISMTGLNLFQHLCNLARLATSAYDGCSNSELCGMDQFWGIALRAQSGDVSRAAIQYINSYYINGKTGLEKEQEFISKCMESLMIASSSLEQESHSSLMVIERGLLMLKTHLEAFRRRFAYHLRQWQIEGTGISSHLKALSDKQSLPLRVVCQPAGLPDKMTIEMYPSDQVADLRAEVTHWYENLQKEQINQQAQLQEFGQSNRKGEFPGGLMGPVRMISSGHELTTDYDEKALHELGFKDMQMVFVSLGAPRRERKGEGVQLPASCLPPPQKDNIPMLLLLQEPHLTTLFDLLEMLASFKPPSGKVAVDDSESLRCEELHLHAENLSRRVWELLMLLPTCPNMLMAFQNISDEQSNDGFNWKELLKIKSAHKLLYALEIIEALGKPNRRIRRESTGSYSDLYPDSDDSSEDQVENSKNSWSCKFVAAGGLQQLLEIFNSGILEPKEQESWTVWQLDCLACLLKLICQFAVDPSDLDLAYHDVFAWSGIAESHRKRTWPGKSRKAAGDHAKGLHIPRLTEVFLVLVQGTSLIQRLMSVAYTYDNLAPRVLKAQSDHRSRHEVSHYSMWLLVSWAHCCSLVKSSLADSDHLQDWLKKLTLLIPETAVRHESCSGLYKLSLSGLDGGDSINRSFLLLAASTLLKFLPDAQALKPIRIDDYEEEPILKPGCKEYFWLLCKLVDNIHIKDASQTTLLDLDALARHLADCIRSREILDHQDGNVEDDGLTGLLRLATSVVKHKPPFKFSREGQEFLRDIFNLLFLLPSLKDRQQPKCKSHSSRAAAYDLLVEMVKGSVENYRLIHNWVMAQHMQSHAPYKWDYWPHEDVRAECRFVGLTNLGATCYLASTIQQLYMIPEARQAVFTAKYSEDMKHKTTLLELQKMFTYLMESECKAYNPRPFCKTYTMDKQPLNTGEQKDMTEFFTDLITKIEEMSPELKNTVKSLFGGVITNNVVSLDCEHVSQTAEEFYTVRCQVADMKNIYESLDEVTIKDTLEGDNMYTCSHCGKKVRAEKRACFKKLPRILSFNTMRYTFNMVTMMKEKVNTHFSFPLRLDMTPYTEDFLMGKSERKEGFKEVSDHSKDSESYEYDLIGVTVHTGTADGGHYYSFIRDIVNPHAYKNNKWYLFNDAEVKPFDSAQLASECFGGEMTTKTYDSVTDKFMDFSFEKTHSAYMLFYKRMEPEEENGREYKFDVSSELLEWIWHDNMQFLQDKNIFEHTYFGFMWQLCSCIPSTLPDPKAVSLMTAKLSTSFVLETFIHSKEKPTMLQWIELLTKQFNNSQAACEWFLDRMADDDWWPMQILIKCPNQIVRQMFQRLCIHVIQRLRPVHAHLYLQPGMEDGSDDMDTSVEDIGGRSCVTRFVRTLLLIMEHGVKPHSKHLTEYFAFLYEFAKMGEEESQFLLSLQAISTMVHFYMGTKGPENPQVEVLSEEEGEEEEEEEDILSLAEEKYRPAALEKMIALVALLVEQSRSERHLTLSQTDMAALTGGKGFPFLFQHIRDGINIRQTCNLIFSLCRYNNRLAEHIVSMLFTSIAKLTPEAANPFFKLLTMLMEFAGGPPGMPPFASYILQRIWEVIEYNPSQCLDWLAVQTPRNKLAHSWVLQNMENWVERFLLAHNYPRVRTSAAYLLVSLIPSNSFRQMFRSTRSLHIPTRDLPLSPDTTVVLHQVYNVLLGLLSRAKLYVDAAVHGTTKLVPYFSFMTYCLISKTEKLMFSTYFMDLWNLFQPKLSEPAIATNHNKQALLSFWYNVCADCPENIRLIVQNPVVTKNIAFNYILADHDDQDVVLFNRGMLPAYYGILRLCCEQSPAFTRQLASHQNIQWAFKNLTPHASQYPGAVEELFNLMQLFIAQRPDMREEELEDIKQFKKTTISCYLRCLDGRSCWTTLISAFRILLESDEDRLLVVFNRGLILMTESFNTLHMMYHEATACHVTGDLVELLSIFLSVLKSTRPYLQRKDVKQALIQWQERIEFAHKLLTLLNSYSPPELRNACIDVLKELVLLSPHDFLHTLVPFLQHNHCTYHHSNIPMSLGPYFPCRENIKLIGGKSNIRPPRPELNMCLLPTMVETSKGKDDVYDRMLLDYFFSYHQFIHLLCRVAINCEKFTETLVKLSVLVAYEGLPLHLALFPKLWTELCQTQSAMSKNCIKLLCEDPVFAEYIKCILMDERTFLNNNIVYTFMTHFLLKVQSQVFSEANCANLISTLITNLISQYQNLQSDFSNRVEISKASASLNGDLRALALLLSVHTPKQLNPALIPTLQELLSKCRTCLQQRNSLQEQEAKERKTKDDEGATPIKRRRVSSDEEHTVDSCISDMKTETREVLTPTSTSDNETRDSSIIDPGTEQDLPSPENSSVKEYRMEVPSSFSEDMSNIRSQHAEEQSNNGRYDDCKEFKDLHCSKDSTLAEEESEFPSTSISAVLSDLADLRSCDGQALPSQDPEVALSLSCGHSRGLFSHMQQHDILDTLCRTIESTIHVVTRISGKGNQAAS

CCN1C(=O)C2CN(C(=O)CCl)CCN2C1=O (stereo not given)
inactive: [1] 0.053 | [2] -0.271 | [3] -0.0595 | [4] -0.0577 | [5] 0.0781

Source: the supplement of paper PMC11732987, “Enantioselective OTUD7B fragment discovery through chemoproteomics screening and high-throughput optimisation” (Communications Chemistry, 2025)
